# In PubChem BioAssay (NCATS):
# Records with an inconclusive call do not appear. Entries that show only a call come without a potency. The source holds several records for some structures; these can differ, active in one and inactive in another. Activity calls are given as the source filed them. Unless noted, calls come from the whole dose curve; as a rule, active = well fitted curve in the direction sought with a large enough effect; inconclusive = small, poorly fitted or top-dose-only effect, or another doubt; inactive = no such curve, though single readings can be large; an effect the other way counts as inactive or inconclusive. Non-standard residues stand in square brackets, D forms with d. Residues, ends and D or L forms follow the SMILES beside them. *: point of attachment. Sta = CC(C)C[C@H](N)[C@@H](O)CC(=O)O; Isovaleryl = CC(C)CC(=O)*
# Assays:
# [1] = target: Rap guanine nucleotide exchange factor 3 (Homo sapiens) (UniProt O95398); experiment: Confirmatory qHTS for antagonist of cAMP-regulated guanine nucleotide exchange factor 3 (EPAC1) (AID 1645880); note: nearly all actives have a fitted effect of over 55% in size
# Rap guanine nucleotide exchange factor 3 (Homo sapiens), sequence (O95398 whole entry, looked up): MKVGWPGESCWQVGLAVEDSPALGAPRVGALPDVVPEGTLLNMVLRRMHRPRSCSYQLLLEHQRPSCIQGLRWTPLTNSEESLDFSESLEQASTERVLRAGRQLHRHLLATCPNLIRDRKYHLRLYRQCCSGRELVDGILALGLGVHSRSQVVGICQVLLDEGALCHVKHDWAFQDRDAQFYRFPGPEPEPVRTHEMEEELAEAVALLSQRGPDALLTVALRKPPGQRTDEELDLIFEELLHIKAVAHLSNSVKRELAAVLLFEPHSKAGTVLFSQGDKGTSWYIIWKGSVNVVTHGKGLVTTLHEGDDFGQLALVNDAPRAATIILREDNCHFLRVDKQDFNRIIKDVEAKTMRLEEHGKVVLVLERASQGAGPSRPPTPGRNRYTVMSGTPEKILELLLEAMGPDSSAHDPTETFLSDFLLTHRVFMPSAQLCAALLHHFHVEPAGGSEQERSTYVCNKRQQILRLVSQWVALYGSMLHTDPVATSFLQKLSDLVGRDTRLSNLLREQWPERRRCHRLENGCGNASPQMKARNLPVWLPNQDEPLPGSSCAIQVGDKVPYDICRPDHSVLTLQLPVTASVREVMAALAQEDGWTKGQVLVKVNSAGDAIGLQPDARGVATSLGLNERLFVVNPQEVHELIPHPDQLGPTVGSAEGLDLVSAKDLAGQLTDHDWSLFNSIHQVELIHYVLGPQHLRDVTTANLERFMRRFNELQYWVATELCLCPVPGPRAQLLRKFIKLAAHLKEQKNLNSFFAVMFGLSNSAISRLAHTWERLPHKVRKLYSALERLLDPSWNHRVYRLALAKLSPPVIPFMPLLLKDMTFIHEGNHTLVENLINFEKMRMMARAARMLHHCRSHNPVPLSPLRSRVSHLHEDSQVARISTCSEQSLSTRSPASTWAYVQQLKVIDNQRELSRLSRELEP
# Method in brief: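 Released BODIPY-GDP fluoresces less than Rap1-bound BODIPY-GDP; the signal is followed at 480/540 nm at 5-min intervals over 30 min, after 5 min at room temperature. Reactions contain 100 nM EPAC1, 250 nM RAP1B-BODIPY-GDP and 50 uM GDP; results are normalized to ATA and DMSO.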
# [2] = target: Rap guanine nucleotide exchange factor 3 (Homo sapiens) (UniProt O95398); experiment: Confirmatory qHTS for agonist of cAMP-regulated guanine nucleotide exchange factor 3 (EPAC1) (AID 1645881);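 note: EPAC1 catalysed release of BODIPY-GDP from Rap1B seen as fluorescence loss; nearly all actives have a fitted effect of over 75% in size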
# [3] = target: Rap guanine nucleotide exchange factor 4 (Homo sapiens) (UniProt Q8WZA2); experiment: Confirmatory qHTS for agonist of cAMP-regulated guanine nucleotide exchange factor 4 (EPAC2) (AID 1645884);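 note: nucleotide exchange releases bodipy-GDP from Rap1 and this lowers its fluorescence; nearly all actives have a fitted effect of over 65% in size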
# Rap guanine nucleotide exchange factor 4 (Homo sapiens), sequence (Q8WZA2 whole entry, looked up): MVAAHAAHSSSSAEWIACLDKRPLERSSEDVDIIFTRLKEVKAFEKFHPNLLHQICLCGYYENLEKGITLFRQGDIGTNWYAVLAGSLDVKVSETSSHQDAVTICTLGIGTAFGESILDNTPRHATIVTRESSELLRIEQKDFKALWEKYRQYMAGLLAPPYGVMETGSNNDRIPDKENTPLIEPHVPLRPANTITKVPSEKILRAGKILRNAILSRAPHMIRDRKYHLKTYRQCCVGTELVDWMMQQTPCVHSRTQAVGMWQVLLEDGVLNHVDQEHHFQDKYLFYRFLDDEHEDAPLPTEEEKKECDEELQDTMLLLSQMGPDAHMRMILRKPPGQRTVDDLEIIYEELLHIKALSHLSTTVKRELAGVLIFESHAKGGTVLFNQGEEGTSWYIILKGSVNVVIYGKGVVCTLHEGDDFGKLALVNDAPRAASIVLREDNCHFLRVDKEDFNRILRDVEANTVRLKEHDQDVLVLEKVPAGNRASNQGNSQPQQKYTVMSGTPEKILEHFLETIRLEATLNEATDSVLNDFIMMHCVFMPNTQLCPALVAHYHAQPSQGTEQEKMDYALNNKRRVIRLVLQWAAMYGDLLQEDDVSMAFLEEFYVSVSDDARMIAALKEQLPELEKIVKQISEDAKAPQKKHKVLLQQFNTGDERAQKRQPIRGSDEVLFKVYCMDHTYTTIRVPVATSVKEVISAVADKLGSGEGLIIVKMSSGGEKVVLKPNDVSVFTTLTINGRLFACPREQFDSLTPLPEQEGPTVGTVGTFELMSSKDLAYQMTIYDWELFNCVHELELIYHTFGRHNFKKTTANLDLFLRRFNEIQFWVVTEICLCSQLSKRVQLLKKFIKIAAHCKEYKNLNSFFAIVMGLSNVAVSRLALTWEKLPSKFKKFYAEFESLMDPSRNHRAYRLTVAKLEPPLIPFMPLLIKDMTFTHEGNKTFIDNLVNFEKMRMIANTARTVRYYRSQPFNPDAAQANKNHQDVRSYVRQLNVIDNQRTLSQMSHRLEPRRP
# [4] = target: Rap guanine nucleotide exchange factor 4 (Homo sapiens) (UniProt Q8WZA2); experiment: Confirmatory qHTS for antagonist of cAMP-regulated guanine nucleotide exchange factor 4 (EPAC2) (AID 1645885); note: nearly all actives have a fitted effect of over 25% in size; note: potency is the fitted concentration of half-maximal effect
# [5] = target: Metallo-beta-lactamase type 2 (Klebsiella pneumoniae) (UniProt C7C422); experiment: qHTS to identify inhibitors of the New Delhi Metallo-beta-lactamase (NDM): assay validation screen against the NCATS LOPAC Collection (AID 1794843);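 note: nitrocefin turnover by NDM-1 measured as 485 nm absorbance at plateau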
# Metallo-beta-lactamase type 2 (Klebsiella pneumoniae), sequence (C7C422 whole entry, looked up): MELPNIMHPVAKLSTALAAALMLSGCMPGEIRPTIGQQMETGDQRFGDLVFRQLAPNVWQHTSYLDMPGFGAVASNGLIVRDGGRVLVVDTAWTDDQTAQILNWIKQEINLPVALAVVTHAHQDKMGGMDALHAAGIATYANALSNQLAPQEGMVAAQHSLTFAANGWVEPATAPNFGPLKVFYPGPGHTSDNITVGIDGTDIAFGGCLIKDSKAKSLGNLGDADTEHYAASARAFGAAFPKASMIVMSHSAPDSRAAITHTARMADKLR
# Method in brief: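 Enzyme 2 nM final, 50 mM HEPES pH 7.0, 1 uM ZnSO4, 0.01% Tween20; cpds in DMSO, preincub w/ enzyme; + nitrocefin (50 uM stock); A485 at plateau; no-enzyme column as blank.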
# [6] = target: Glutathione peroxidase 1 (Homo sapiens) (UniProt P07203); experiment: Primary qHTS Assay for Inhibitors of Recombinant Selenoprotein Glutathione Peroxidase 1 (GPX1) (AID 1845191); note: nearly all actives have a fitted effect of over 65% in size
# Glutathione peroxidase 1 (Homo sapiens), sequence (P07203 whole entry, looked up): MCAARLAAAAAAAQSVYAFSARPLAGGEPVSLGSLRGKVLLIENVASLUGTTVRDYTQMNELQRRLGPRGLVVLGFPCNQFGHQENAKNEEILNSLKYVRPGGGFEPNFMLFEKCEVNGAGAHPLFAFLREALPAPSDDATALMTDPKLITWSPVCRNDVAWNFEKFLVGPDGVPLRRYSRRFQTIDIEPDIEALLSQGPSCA
# Method in brief: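 GR-coupled readout: NADPH consumption tracked by fluorescence, ex 340/em 450 nm, at t=0 and after 15 min at RT. Final mix 10 nM GPX1, 1 mM GSH, 0.5 mM CHP, 0.5 mM NADPH, 100 nM GR, 0.01% BSA, following 30 min enzyme–compound preincubation.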
# [7] = target: Phospholipid hydroperoxide glutathione peroxidase GPX4 (Homo sapiens) (UniProt P36969); experiment: Primary qHTS Assay for Inhibitors of Recombinant Selenoprotein Glutathione Peroxidase 4 (GPX4) (AID 1845192); note: nearly all actives have a fitted effect of over 65% in size; note: potency is the fitted concentration of half-maximal effect
# Phospholipid hydroperoxide glutathione peroxidase GPX4 (Homo sapiens), sequence (P36969 whole entry, looked up): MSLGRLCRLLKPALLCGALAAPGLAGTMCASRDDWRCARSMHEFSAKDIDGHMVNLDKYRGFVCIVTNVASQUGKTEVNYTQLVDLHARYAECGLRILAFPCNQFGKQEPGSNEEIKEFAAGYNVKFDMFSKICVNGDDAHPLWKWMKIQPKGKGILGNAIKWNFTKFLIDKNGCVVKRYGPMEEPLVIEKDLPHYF
# Method in brief: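 Steps: GPX4 plus compound, 30 min RT; add GR/GSH/NADPH master mix; start with cumene hydroperoxide; read 340/450 nm fluorescence at 0 and 15 min. Finals were 200 nM GPX4, 1 mM GSH, 0.5 mM CHP, 0.5 mM NADPH, 100 nM GR.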
# [8] = target: Catechol O-methyltransferase (Homo sapiens) (UniProt P21964); experiment: Confirmatory Screen for Target Class Profiling of Small Molecule Inhibitors of Methyltransferases (AID 1745852; calls by dose curve; note: potency is the fitted concentration of half-maximal effect); conditions: MTase-Glo luminescence, SAH detection, recombinant enzyme, stronger effect = lower value; measured here: COMT max response unless noted
# Catechol O-methyltransferase (Homo sapiens), sequence (P21964 whole entry, looked up): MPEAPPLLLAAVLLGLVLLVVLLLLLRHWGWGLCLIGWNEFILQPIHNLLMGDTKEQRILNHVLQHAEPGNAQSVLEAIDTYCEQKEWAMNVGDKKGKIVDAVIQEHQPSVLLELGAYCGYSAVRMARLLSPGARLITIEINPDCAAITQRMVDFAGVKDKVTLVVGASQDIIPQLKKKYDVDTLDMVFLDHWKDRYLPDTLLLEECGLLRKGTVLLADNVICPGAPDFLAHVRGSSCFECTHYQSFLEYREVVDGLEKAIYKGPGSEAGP
# [9] = target: Guanidinoacetate N-methyltransferase (Homo sapiens) (UniProt Q14353); experiment: as above; conditions: MTase-Glo luminescence, SAH detection, recombinant enzyme; activity change, negative = inhibition: at 57.3 µM (top of the series)
# [10] = target: Nicotinamide N-methyltransferase (Homo sapiens) (UniProt P40261); experiment: as above; conditions: MTase-Glo luminescence, SAH detection, recombinant enzyme, stronger effect = lower value; measured here: NNMT max response unless noted
# Nicotinamide N-methyltransferase (Homo sapiens), sequence (P40261 whole entry, looked up): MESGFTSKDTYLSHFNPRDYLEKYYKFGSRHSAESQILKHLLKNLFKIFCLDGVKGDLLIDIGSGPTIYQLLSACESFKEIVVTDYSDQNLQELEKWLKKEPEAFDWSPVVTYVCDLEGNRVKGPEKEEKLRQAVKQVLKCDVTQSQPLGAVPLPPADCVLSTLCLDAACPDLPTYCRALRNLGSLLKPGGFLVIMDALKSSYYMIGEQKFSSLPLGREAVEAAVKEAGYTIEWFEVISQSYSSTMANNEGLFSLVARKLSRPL
# [11] = target: Phenylethanolamine N-methyltransferase (Homo sapiens) (UniProt P11086); experiment: as above; conditions: MTase-Glo luminescence, SAH detection, recombinant enzyme, stronger effect = lower value; measured here: PNMT max response unless noted
# Phenylethanolamine N-methyltransferase (Homo sapiens), sequence (P11086 whole entry, looked up): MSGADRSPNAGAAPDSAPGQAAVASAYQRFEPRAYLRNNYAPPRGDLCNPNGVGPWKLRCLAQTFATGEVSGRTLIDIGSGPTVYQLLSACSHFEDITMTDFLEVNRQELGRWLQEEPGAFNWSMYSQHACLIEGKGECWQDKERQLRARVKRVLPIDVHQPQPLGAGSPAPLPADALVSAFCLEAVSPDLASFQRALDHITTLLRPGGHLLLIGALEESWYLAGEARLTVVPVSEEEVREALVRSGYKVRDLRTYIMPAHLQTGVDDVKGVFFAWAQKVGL
# [12] = NCATS anti-infectives library activity on HEK293 viability as a counter-qHTS vs the C. elegans viability qHTS (AID 1745854);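 note: HEK293 cells exposed to compounds for 24 hr before the viability read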
# Method in brief: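 Compound titrations (final up to 41.7 uM) were incubated with HEK293 cells for 24 hr at 37C under 5% CO2. Viable cells were quantified with CellTiter-Glo after 10 min at ambient temperature.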
# [13] = NCATS anti-infectives library activity on the primary C. elegans qHTS viability assay (AID 1745855; calls by dose curve)
# Method in brief: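 Titration-based screen in worms: eggs hatched overnight in M9, L1 larvae fed TOP10 capsules in S medium with compound, incubated 21 °C for 7 days; fluorescent objects gated by size and intensity at days 0, 3 and 7.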
# [14] = target: Rap guanine nucleotide exchange factor 3 (Homo sapiens) (UniProt O95398); experiment: Counterscreen qHTS for antagonist of cAMP-regulated guanine nucleotide exchange factor 3 (EPAC1) (AID 1645888)
# Method in brief: (§1)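 Rap1B–BODIPY-GDP (250 nM) with 50 uM GDP; compounds pin-transferred to 9.74 nM–152 uM final (activator) or from 7.32 nM upwards (inhibitor). Fluorescence Ex/Em 480/540 nm read at 5 and 30 min, then after adding cAMP or buffer, at room temperature.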
# [15] = target: Rap guanine nucleotide exchange factor 3 (Homo sapiens) (UniProt O95398); experiment: Counterscreen qHTS for agonist of cAMP-regulated guanine nucleotide exchange factor 3 (EPAC1) (AID 1645889); note: nearly all actives have a fitted effect of over 40% in size
# Method in brief: as §1
structure (smiles),measurement,setting,value
CC(=O)N1CCN(c2ccc(OC[C@H]3CO[C@](Cn4ccnc4)(c4ccc(Cl)cc4Cl)O3)cc2)CC1,Potency,[1],inactive
same,outcome,[2],inactive
same,outcome,[3],inactive
same,Potency,[4],49.4 µM (active)
same,outcome,[5],inactive
same,Potency,[6],inactive
same,Potency,[7],inactive
Cc1nc(Nc2ncc(C(=O)Nc3c(C)cccc3Cl)s2)cc(N2CCN(CCO)CC2)n1,activity,[8],-54.8%
same,Potency,[9],30.4 µM (active)
same,activity,[10],-33%
same,activity,[11],-52.6%
same,outcome,[12],inactive
same,Potency,[6],inactive
same,Potency,[7],inactive
COc1c(O)cc2c(c1O)[C@@H]1O[C@H](CO)[C@@H](O)[C@H](O)[C@H]1OC2=O,activity,[8],-77.9%
same,"activity change, negative = inhibition",[9],0%
same,activity,[10],1.14%
same,activity,[11],-0.831%
same,outcome,[12],inactive
same,Potency,[7],inactive
C[C@H](Cn1cnc2c(N)ncnc21)OCP(=O)(O)O,outcome,[12],inactive
CCN(CC)CCOc1ccc(Nc2ncc3cc(-c4c(Cl)cccc4Cl)c(=O)n(C)c3n2)cc1,activity,[8],-14.1%
same,"activity change, negative = inhibition",[9],1.71%
same,activity,[10],-19.9%
same,activity,[11],-2.93%
same,outcome,[5],inactive
same,Potency,[6],inactive
same,Potency,[7],inactive
COc1cc(Nc2c(C#N)cnc3cc(OCCCN4CCN(C)CC4)c(OC)cc23)c(Cl)cc1Cl,activity,[8],-94.4%
same,Potency,[9],12.1 µM (active)
same,activity,[10],-86.9%
same,activity,[11],-96.9%
same,Potency,[6],inactive
same,Potency,[7],inactive
Oc1ccc2ccccc2c1SSc1c(O)ccc2ccccc12,activity,[8],22.1%
same,"activity change, negative = inhibition",[9],-0.328%
same,activity,[10],-8.59%
same,activity,[11],2.32%
same,outcome,[5],inactive
same,Potency,[6],inactive
same,Potency,[7],inactive
N=C(N)c1ccc2cc(OC(=O)c3ccc(N=C(N)N)cc3)ccc2c1,outcome,[12],inactive
same,Potency,[13],inactive
same,Potency,[6],inactive
COC(=O)C1=C(C)NC(C)=C(C(=O)OCCCN2CCC(c3ccccc3)(c3ccccc3)CC2)C1c1cccc([N+](=O)[O-])c1 (centres undefined),Potency,[1],inactive
same,outcome,[2],inactive
same,outcome,[3],inactive
same,Potency,[6],inactive
Cc1cc(Cl)ccc1OCCCC(=O)NO,outcome,[12],inactive
same,outcome,[5],inactive
same,Potency,[6],inactive
same,Potency,[7],inactive
COC(=O)C1=C(C)NC(C)=C(C(=O)OC(C)C)C1c1cccc2nonc12 (centres undefined),Potency,[1],inactive
same,outcome,[2],inactive
same,outcome,[3],inactive
same,Potency,[4],44.1 µM (active)
same,Potency,[6],inactive
CC(=O)NC[C@H]1CN(c2ccc(N3CCOCC3)c(F)c2)C(=O)O1,outcome,[12],inactive
same,outcome,[5],inactive
same,Potency,[6],inactive
CCOC(=O)c1c(C)n(C)c2ccc(O)cc12,outcome,[12],inactive
same,Potency,[6],inactive
Clc1ccc(C(Cn2ccnc2)OCc2c(Cl)cccc2Cl)c(Cl)c1 (centres undefined),Potency,[1],inactive
same,outcome,[2],inactive
same,outcome,[3],inactive
same,Potency,[4],20.5 µM (active) and inactive
same,outcome,[14],inactive
same,activity,[8],-8.16%
same,"activity change, negative = inhibition",[9],-4.74%
same,activity,[10],-55.2%
same,activity,[11],-12.3%
CC(C)[C@H](N)C(=O)OCCOCn1cnc2c(=O)[nH]c(N)nc21,outcome,[12],inactive
O=c1oc2cc(O)ccc2s1,outcome,[12],inactive
same,Potency,[7],inactive
O=P(O)(O)C(O)(Cn1ccnc1)P(=O)(O)O,"activity change, negative = cytotoxicity",[12],-5.55% [at 3.71 µM] (inactive)
same,Potency,[6],inactive
same,Potency,[7],inactive
Cc1ccc(Nc2nccc(N(C)c3ccc4c(C)n(C)nc4c3)n2)cc1S(N)(=O)=O,activity,[8],-4.72%
same,"activity change, negative = inhibition",[9],0%
same,activity,[10],-0.226%
same,activity,[11],-2.8%
same,Potency,[7],inactive
Cc1c(OCC(F)(F)F)ccnc1CS(=O)c1nc2ccccc2[nH]1 (centres undefined),activity,[8],13%
same,"activity change, negative = inhibition",[9],6.68%
same,activity,[10],8.13%
same,activity,[11],10%
same,Potency,[7],4.53 µM (active)
CC(C)c1nc(CN(C)C(=O)N[C@H](C(=O)N[C@@H](Cc2ccccc2)C[C@H](O)[C@H](Cc2ccccc2)NC(=O)OCc2cncs2)C(C)C)cs1,outcome,[12],inactive
same,Potency,[6],inactive
same,Potency,[7],inactive
O=C1NC(=O)C(c2ccccc2[N+](=O)[O-])=C1Nc1ccc(O)c(Cl)c1,outcome,[12],inactive
same,outcome,[5],inactive
same,Potency,[6],inactive
same,Potency,[7],inactive
CC(C)CC(=O)N[C@H](C(=O)N[C@H](C(=O)N[C@@H](CC(C)C)[C@@H](O)CC(=O)N[C@@H](C)C(=O)N[C@@H](CC(C)C)[C@@H](O)CC(=O)O)C(C)C)C(C)C (Isovaleryl-VV[Sta]A[Sta]-OH),outcome,[12],inactive
same,Potency,[6],inactive
C[C@H](Cc1ccc(O)c(O)c1)[C@@H](C)Cc1ccc(O)c(O)c1,activity,[8],10.2%
same,Potency,[9],30.6 µM (active)
same,activity,[10],-37.4%
same,activity,[11],-61.1%
same,outcome,[5],inactive
same,Potency,[7],inactive
CCOc1cc(CC(=O)N[C@@H](CC(C)C)c2ccccc2N2CCCCC2)ccc1C(=O)O,Potency,[1],inactive
same,outcome,[2],inactive
same,outcome,[3],inactive
same,Potency,[4],inactive
same,outcome,[14],inactive
same,outcome,[15],inactive
same,Potency,[6],inactive
same,Potency,[7],inactive
COc1ccc2cc([C@H](C)C(=O)O)ccc2c1,outcome,[12],inactive
same,Potency,[13],inactive
same,Potency,[7],inactive
CCN(CCO)CCCC(C)Nc1ccnc2cc(Cl)ccc12 (centres undefined),"activity change, negative = cytotoxicity",[12],-19.5% [at 3.71 µM] (inactive)
N=C(N=C(N)N)N1CCOCC1,outcome,[12],inactive
same,Potency,[13],inactive
Cc1ccc(NC(=O)c2ccc(CN3CCN(C)CC3)cc2)cc1Nc1nccc(-c2cccnc2)n1,outcome,[12],inactive
same,Potency,[6],inactive
same,Potency,[7],inactive
